Consider 62 compounds from PubChem BioAssay AID2796 (The Scripps Research Institute Molecular Screening Center, 2010).

Out of some 320,000 compounds screened, about 8,000 (2.5%) were called active. For the sample, actives were picked, then their nearest neighbours and some compounds at random. Values without a mark were called inactive. No stated cut-off is given here; in the data, active means activation above about 47%; inactive means the rest.

The experiment deals with Aryl hydrocarbon receptor (Homo sapiens) (UniProt P35869). Briefly: AHR activators, primary screen, cell-based, luminescence, luciferase reporter, human (AID 2796).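 Further: 0% = vehicle wells and 100% = reference agonist.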 To be noted: AHR-responsive luciferase reporter cells, at 5 µM, hits give high values.
Aryl hydrocarbon receptor (Homo sapiens), sequence (P35869 whole entry, looked up): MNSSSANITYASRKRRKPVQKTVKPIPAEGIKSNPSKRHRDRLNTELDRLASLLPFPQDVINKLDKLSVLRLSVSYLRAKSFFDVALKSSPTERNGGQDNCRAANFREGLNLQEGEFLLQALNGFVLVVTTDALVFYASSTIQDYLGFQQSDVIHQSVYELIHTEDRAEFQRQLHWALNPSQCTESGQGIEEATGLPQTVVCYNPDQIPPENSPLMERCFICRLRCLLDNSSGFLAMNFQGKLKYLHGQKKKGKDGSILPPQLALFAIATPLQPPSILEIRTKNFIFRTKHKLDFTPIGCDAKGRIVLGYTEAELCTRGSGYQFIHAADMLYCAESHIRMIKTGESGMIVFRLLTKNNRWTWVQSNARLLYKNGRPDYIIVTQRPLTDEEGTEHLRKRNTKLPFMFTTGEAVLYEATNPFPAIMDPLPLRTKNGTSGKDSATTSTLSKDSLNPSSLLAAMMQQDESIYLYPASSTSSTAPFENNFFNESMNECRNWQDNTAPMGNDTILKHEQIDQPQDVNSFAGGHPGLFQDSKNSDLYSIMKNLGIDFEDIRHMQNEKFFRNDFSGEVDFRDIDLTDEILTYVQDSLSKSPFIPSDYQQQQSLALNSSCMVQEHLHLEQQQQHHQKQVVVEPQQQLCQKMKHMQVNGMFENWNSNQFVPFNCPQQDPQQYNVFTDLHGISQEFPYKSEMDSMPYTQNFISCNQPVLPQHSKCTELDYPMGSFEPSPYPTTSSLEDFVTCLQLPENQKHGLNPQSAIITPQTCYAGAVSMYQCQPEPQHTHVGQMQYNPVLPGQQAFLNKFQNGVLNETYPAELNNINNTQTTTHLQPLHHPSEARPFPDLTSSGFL
For `COC(CNC(=O)c1ccc2c(c1)ncn2-c1cc(C)cc(C)c1)OC`, the activation was 1.33%.
Take `COc1ccc(/C=N/NC(=O)c2ccc3c(c2)OCCO3)c(OC)c1`: the activation is 2.32%.
In the case of `Cc1ccc(N=Cc2c(O)cc(C)oc2=O)c(C)c1`, the activation is -0.65%.
For `Cc1ccc(NC(=O)c2cc(-c3ccccc3O)n[nH]2)cc1C`, the activation is -2.85%.
For `COc1ccc(CNC(=O)COC(=O)C(CCSC)N2C(=O)c3ccccc3C2=O)cc1` (configuration not stated), the activation is -0.44%.
With `CN(C)c1nc(NN)nc(Nc2ccc(F)cc2)n1`, the activation was 76.4% (active).
`COc1cc(/C=C/C(=O)Nc2ccc(OC)c(S(=O)(=O)N3CCOCC3)c2)ccc1OCC#N`: the activation was -0.9%.
Take `CCOC(=O)[C@H]1[C@H]2COc3ccccc3[C@@H]2N2C(=O)CN(Cc3ccccc3)C(=O)[C@@]12C`: the activation was 0.71%.
With `O=C(COc1ccc([N+](=O)[O-])cc1)Nc1cccc(C(=O)Nc2ccccc2C(=O)O)c1`, the activation is -3.04%.
The value for `Cc1cccc(N2CCN(C(=O)/C=C/c3ccco3)CC2)c1C` was 2.32%; that for `CSC(=S)N/N=C/c1c[nH]c2ccccc12` was 82% (active); that for `Cc1nnc2n1N=C(c1ccccc1)CS2` was 1.52%.
The value for `CN1CCC(CN)(N2CCN(c3ccccc3)CC2)CC1` was 2.54%; that for `CSc1ncccc1C(=O)Nc1ccc(C)cn1` was -0.65%; that for `O=C(O)c1cccnc1NC1CCCC1` was -0.53%.
With `O=C(CCc1nc(-c2ccccc2)no1)Nc1cccc(C(=O)NC2CC2)c1`, the activation is 0.82%.
`CCc1cccc(C)c1NS(=O)(=O)c1cc(Br)cnc1N`: the activation is 3.17%.
The value for `COc1ccc(CNc2nc(NCc3ccc(OC)cc3)c3ncn(C4CCCC4)c3n2)cc1` was 5.12%; that for `Cc1noc(C)c1S(=O)(=O)N(C)C[C@H]1Oc2ccc(NC(=O)C3CCCCC3)cc2C(=O)N([C@H](C)CO)C[C@@H]1C` was -1.72%.
As to `Cn1cccc1/C=N/NC(=O)CNc1cccc2ccccc12`, the activation was 5.35%.
Take `O=c1ccnc(Nc2ccc(Cl)cc2)[nH]1`: the activation is 2.65%.
As for `CCN(c1ccccc1)S(=O)(=O)c1ccc(C(=O)Nc2nccs2)cc1`, the activation was 3.71%.
Turning to `C/C(=N\NC(=S)Nc1ccc(C)cc1)c1cc2ccccc2o1`, the activation was 70.2% (active).
Regarding `CCCCNC(=O)Nc1c(C)cc(SC#N)cc1C`, the activation was 3.18%.
Regarding `c1ccc2c(C[n+]3csc4ccccc43)cccc2c1`, the activation is 12.7%.
In the case of `OCCNc1nc(Nc2ccc(Cl)c(Cl)c2)nc2ccccc12` it was 124% (active); in that of `N#Cc1c(N2CCCCC2)nc(N)c2c(N)nc(SCC(=O)O)cc12`, 6.26%; in that of `Cc1ccc(C)c(NC(=O)C(OC(=O)c2ccc(C)s2)c2ccccc2)c1` (configuration not stated), 29.4%.
For `COc1cccc(CNc2ncc(-c3ccccc3)n2C)c1`, the activation was 8.66%.
Regarding `CCn1c(CSc2ncccn2)nnc1SCC(=O)N1c2ccccc2CC1C` (configuration not stated), the activation is -1.92%.
Consider `CCN(CC(=O)Nc1c(F)cccc1F)C(=O)C1CCC1`, for which the activation is -0.62%.
On to `COC(=O)c1ccc(/C=C/c2c(-c3ccc(OC)cc3)sc3ccccc23)cc1`, for which the activation was 51.7% (active).
The value for `CCc1ccc(Oc2nc([N+](=O)[O-])nn2C)cc1` was -3.57%; that for `c1csc(CN2CCN(Cc3cccs3)C2c2cccs2)c1` was -2.12%; that for `CCc1ccccc1N(CC(=O)NCC1CCCO1)C(=O)CCC(=O)Nc1nccs1` (configuration not stated) was -2.18%.
For `Brc1ccc(-c2csc(N/N=C/c3cccnc3)n2)cc1`, the activation was -4.57%.
In the case of `Cc1ccc(-c2noc(CSc3nnnn3-c3ccccc3)n2)cc1`, the activation is 8.65%.
Turning to `Cc1ccc(C(=O)OCC(=O)N2CC(C)CC(C)C2)cc1S(=O)(=O)N1CCCCC1` (configuration not stated), the activation is 0.38%.
The value for `Cc1cc(C)nc(Nc2ncn[nH]2)n1` was 2.66%.
In the case of `CN(C)c1nc(Nc2ccc(Cl)c(Cl)c2)nc(N(C)C)n1` it was 130% (active).
Consider `CCOC(=O)c1cccc(NC(=O)c2ccc(F)cc2F)c1`, for which the activation was 5.88%.
With `COCCN1CCn2c(nc3cc(NS(C)(=O)=O)ccc32)C1`, the activation is 4.78%.
Take `Cc1nc2sc(C(=O)c3ccccc3)c(N)c2c2c1CCCC2`: the activation was 85.3% (active).
With `COc1ccc(NC(=O)c2cnc(NS(=O)(=O)c3ccccc3)nc2)cc1`, the activation was -2.22%.
For `O=C1N(c2ccc(Cl)cc2)C(c2ccc(Cl)cc2)N2CCCN12` (configuration not stated), the activation was 54.2% (active).
On to `COc1ccccc1CCNS(=O)(=O)c1cc2c3c(c1)C(C)C(=O)N3CCC2` (configuration not stated), for which the activation was 4.39%.
With `CC(C)OC(=O)CN1C(=O)C(=O)c2ccccc21`, the activation is 101% (active).
On to `CCOC(=O)/C=C/CN(C(=O)OC(C)(C)C)S(=O)(=O)N1CC=CC1`, for which the activation was -1.1%.
In the case of `CS(=O)(=O)c1ccc2nnn(OCC(=O)Nc3cccc(C#N)c3)c2c1` it was 5.17%; in that of `COc1cccc(CNS(=O)(=O)c2ccc3c(c2)N(C(C)=O)CCS3)c1`, 7.96%; in that of `CCN1/C(=C/C(=S)Nc2ccccc2)Sc2ccccc21`, 60.2% (active).
As for `O=C(CCS(=O)(=O)Cc1ccccc1)Nc1ccc2c(c1)OCCO2`, the activation is 3.19%.
In the case of `Cc1ccc(CNCc2ccc3c(c2)OCO3)c(C)c1` it was 2.41%; in that of `CCOc1ccccc1C1NC(=O)NC(C)=C1C(=O)OCc1ccco1` (configuration not stated), -1.31%; in that of `CCOC(=O)c1[nH]c2ccc(OC)cc2c1NC(=O)CCN1CCN(Cc2ccccc2)CC1`, 4.33%.
Consider `COc1ccc(CCNC(=O)c2ccccc2OCc2ccccc2)cc1`, for which the activation was -0.83%.
As for `CCN1CCN(C(=O)CN(C)S(=O)(=O)c2ccc3ccccc3c2)CC1`, the activation was -1.56%.
For the compound `CCc1ccc(OCC(=O)OC(C)C(=O)NC2CC2)cc1` (configuration not stated), the activation is -4.56%.
For the compound `Cc1ccc(Nc2nnc(SCC(=O)c3cc4ccccc4o3)s2)cc1C`, the activation was 52.8% (active).
In the case of `Cn1cc(CCC(=O)NC2CC2)c2ccccc21` it was 27.1%.
Turning to `CC1CCc2c(c3ccccc3[nH]c2=O)O1` (configuration not stated), the activation was 45.7%.
As for `Brc1ccc(Nc2c3c(nc4ncnn24)CCC3)cc1`, the activation was 104% (active).
